From PubChem BioAssay (NCI)
The panel holds about 79,000 compounds, 15% with a hit somewhere; the sample as a whole holds those more often. Rule as the data show it: active = growth inhibition above about 70%; inactive = the rest.

Tests used:
[1] = NCI Yeast Anticancer Drug Screen. Data for the rad52 strain (AID 147);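 also: 0% = growth of vehicle-treated control cultures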; conditions: S. cerevisiae rad52 mutant growth inhibition, stronger effect = higher value
Method in brief: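 Inhibition of yeast growth, referenced to vehicle controls, was the measured output for a strain with defective DNA damage repair.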

[2] = NCI Yeast Anticancer Drug Screen. Data for the wt1 strain (AID 149);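 also: 0% = growth of vehicle-treated wt1 cultures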; conditions: S. cerevisiae wt1 strain (SPY 50644) growth inhibition, stronger effect = higher value
Method in brief: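 The wt1 strain was treated with compounds, and growth was compared with vehicle-treated cultures to give inhibition.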

[3] = NCI Yeast Anticancer Drug Screen. Data for the rad50EPP+ strain (AID 151);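 also: 0% = growth of vehicle-treated control cultures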; conditions: S. cerevisiae rad50 mutant strain, stronger effect = higher value
Method in brief: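 Genetically defined yeast (rad50EPP+, DNA damage repair alteration) is grown with compound, and inhibition of growth is expressed relative to vehicle-treated controls.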

[4] = NCI Yeast Anticancer Drug Screen. Data for the rad50 strain (AID 155);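 also: 0% = growth of vehicle-only cultures of the same strain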; conditions: S. cerevisiae rad50 strain growth inhibition, stronger effect = higher value
Method in brief: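 Cells are treated with compound, grown, and their growth is then scored against vehicle-only cultures of the same repair-deficient yeast strain.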

[5] = NCI Yeast Anticancer Drug Screen. Data for the mec2-1 strain (AID 157); conditions: S. cerevisiae mec2-1 strain, stronger effect = higher value
Method in brief: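 Each compound was tested on mec2-1 yeast, a strain altered in DNA damage repair or cell cycle control. Growth inhibition is reported relative to vehicle.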

[6] = NCI Yeast Anticancer Drug Screen. Data for the rad14 strain (AID 159);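 also: 0% = growth of vehicle-treated control cultures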; conditions: S. cerevisiae rad14 strain growth inhibition, stronger effect = higher value
Method in brief: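 Readout: yeast growth inhibition, referenced to vehicle-only cultures. Strain bears a defined alteration in DNA damage repair.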

[7] = NCI Yeast Anticancer Drug Screen. Data for the sgs1 mgt1 strain (AID 161);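 also: 0% = growth of cultures given vehicle only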; conditions: S. cerevisiae sgs1 mgt1 strain, stronger effect = higher value
Method in brief: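 Test agents were incubated with a DNA-repair-mutant yeast strain. Growth was then read and compared against vehicle-treated controls.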

[8] = NCI Yeast Anticancer Drug Screen. Data for the CLN2oe strain (AID 163);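 also: 0% = growth of vehicle-only control cultures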; conditions: S. cerevisiae CLN2oe strain, stronger effect = higher value
Method in brief: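 First, the altered yeast strain was treated with each compound; second, its growth was measured; finally, inhibition was derived by comparison with vehicle controls.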

[9] = NCI Yeast Anticancer Drug Screen. Data for the cln2 rad14 strain (AID 165);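 also: 0% = growth equal to vehicle treated cultures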; conditions: S. cerevisiae cln2 rad14 strain, stronger effect = higher value
Method in brief: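 Test compounds were added to cln2 rad14 yeast cultures; inhibition of growth was then determined by comparison with vehicle treatment.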

[10] = NCI Yeast Anticancer Drug Screen. Data for the bub3 strain (AID 167); conditions: S. cerevisiae bub3 mutant strain, stronger effect = higher value
Method in brief: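 Part of a panel of yeast mutants defective in DNA damage repair or cell cycle regulation. Each strain is grown with compound, and inhibition is calculated relative to solvent-treated cultures.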

[11] = NCI Yeast Anticancer Drug Screen. Data for the wt2 strain (AID 169);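 also: 0% = growth of vehicle-treated yeast cultures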; conditions: S. cerevisiae wt2 strain growth inhibition, stronger effect = higher value
Method in brief: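 The panel's yeast strains carry defined changes in DNA repair or cell cycle genes. Each strain is grown with compound, and growth loss is scored relative to vehicle.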

[12] = NCI Yeast Anticancer Drug Screen. Data for the mlh1 strain (AID 171);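 also: 0% = growth of vehicle-treated control cultures of the same strain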; conditions: S. cerevisiae mlh1 strain growth inhibition, stronger effect = higher value
Method in brief: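 Inhibition values reflect reduced yeast growth in the presence of compound, referenced to vehicle controls, using a strain chosen for its alteration in DNA repair or cell cycle control.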

[13] = NCI Yeast Anticancer Drug Screen. Data for the sgs1 strain (AID 173);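 also: 0% = growth of vehicle-only control cultures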; conditions: S. cerevisiae sgs1 mutant, stronger effect = higher value
Method in brief: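 Vehicle-treated cultures served as reference for growth inhibition of a yeast strain altered in DNA damage repair or cell cycle control after compound exposure.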

[14] = NCI Yeast Anticancer Drug Screen. Data for the mlh1 rad18 strain (AID 175); conditions: S. cerevisiae mlh1 rad18 strain growth inhibition, stronger effect = higher value
Method in brief: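 Inhibition values reflect reduced growth of mutant yeast versus vehicle-treated controls following compound exposure; the mutations affect DNA damage repair.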

[15] = NCI Yeast Anticancer Drug Screen. Data for the rad18 strain (AID 177); conditions: S. cerevisiae rad18 mutant growth inhibition, stronger effect = higher value
Method in brief: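 Steps: expose repair-mutant yeast to compound; measure growth; express as inhibition relative to vehicle control.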

[16] = at 5.0 µM (retest, dose inferred, filed as 0.5)
[17] = at 50.0 µM (retest, dose inferred, filed as 5.0)

Measured: growth inhibition

O=C(O)c1[nH]c(=O)c2ccccc2c1Nc1ccccc1
inactive: [1]; at 1.2 µM -2% | [1]; at 3.7 µM -1% | [1]; at 11.0 µM 2% | [1]; at 33.0 µM 4% | [1]; at 100.0 µM 3% | [2]; at 1.2 µM -1% | [2]; at 3.7 µM -2% | [2]; at 11.0 µM -2% | [2]; at 33.0 µM -1% | [2]; at 100.0 µM 1% | [3]; at 1.2 µM -3% | [3]; at 3.7 µM -2% | [3]; at 11.0 µM 0% | [3]; at 33.0 µM -1% | [3]; at 100.0 µM 6% | [4]; at 1.2 µM -3% | [4]; at 3.7 µM -1% | [4]; [16] -6% | [4]; at 11.0 µM 1% | [4]; at 33.0 µM 4% | [4]; [17] -11% | [4]; at 50.0 µM -0.85% | [4]; at 100.0 µM 0% | [5]; at 1.2 µM -3% | [5]; at 3.7 µM -3% | [5]; [16] -13% | [5]; at 11.0 µM -2% | [5]; at 33.0 µM 1% | [5]; [17] -24% | [5]; at 50.0 µM -1.2% | [5]; at 100.0 µM 3% | [6]; at 1.2 µM -3% | [6]; at 3.7 µM -3% | [6]; at 11.0 µM 1% | [6]; at 33.0 µM 1% | [6]; at 100.0 µM 2% | [7]; [16] 0% | [7]; [17] 5% | [7]; at 50.0 µM 10.3% | [8]; at 1.2 µM -3% | [8]; at 3.7 µM 1% | [8]; at 11.0 µM -2% | [8]; at 33.0 µM -1% | [8]; at 100.0 µM 1% | [9]; [16] -23% | [9]; [17] 41% | [9]; at 50.0 µM -10.4% | [10]; at 1.2 µM -2% | [10]; at 3.7 µM -2% | [10]; [16] -4% | [10]; at 11.0 µM -3% | [10]; at 33.0 µM -3% | [10]; [17] -11% | [10]; at 50.0 µM -6.6% | [10]; at 100.0 µM -2% | [11]; at 1.2 µM -3% | [11]; at 3.7 µM -3% | [11]; at 11.0 µM -2% | [11]; at 33.0 µM -4% | [11]; at 100.0 µM 0% | [12]; at 1.2 µM -2% | [12]; at 3.7 µM 0% | [12]; at 11.0 µM 0% | [12]; at 33.0 µM 1% | [12]; at 100.0 µM 4% | [13]; at 1.2 µM -7% | [13]; at 3.7 µM -3% | [13]; at 11.0 µM 1% | [13]; at 33.0 µM 1% | [13]; at 100.0 µM 2% | [14]; [16] -14% | [14]; [17] -8% | [14]; at 50.0 µM 7.5% | [15]; at 1.2 µM -2% | [15]; at 3.7 µM -1% | [15]; at 11.0 µM 0% | [15]; at 33.0 µM 0% | [15]; at 100.0 µM 6%
